PubChem BioAssay (EPA / NIEHS)
The source made the active and inactive calls. How the source made its calls: active means hit-call score of the fitted dose curve at least 0.9, where 1 is the maximum; inactive means score below 0.9.

Legend:
[1] = read-out: Interleukin-8 (IL8), CXCL8 (gene 3576); test: BSK_CASM3C_IL8: BioMAP Diversity Plus: CASM3C Assay for Interleukin-8 (IL8) Biomarker Activity (AID 2283042); conditions: primary human coronary artery smooth muscle cells; actives raise or lower the signal;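 further: IL-8 protein level quantified by ELISA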
[2] = read-out: Human Leukocyte Antigen - DR isotype (HLADR), HLA-DRA (gene 3122); test: BSK_CASM3C_HLADR: BioMAP Diversity Plus: CASM3C Assay for Human Leukocyte Antigen - DR isotype (HLADR) Biomarker Activity (AID 2283043); conditions: primary human coronary artery smooth muscle cells; actives raise or lower the signal;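 further: cell-surface HLA-DR protein level quantified by ELISA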
[3] = read-out: Macrophage colony-stimulating factor (MCSF), CSF1 (gene 1435); test: BSK_CASM3C_MCSF: BioMAP Diversity Plus: CASM3C Assay for Macrophage colony-stimulating factor (MCSF) Biomarker Activity (AID 2283044); conditions: primary human coronary artery smooth muscle cells; actives raise or lower the signal;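 further: M-CSF protein amount quantified by ELISA after 24 h exposure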
[4] = read-out: Low-density lipoprotein receptor (LDLR), LDLR (gene 3949); test: BSK_CASM3C_LDLR: BioMAP Diversity Plus: CASM3C Assay for Low-density lipoprotein receptor (LDLR) Biomarker Activity (AID 2283045); conditions: primary human coronary artery smooth muscle cells; actives raise or lower the signal;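 further: LDLR protein level on the cell surface quantified by ELISA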
[5] = read-out: Monocyte Chemoattractant Protein-1 (MCP1), CCL2 (gene 6347); test: BSK_CASM3C_MCP1: BioMAP Diversity Plus: CASM3C Assay for Monocyte Chemoattractant Protein-1 (MCP1) Biomarker Activity (AID 2283046); conditions: primary human coronary artery smooth muscle cells; actives raise or lower the signal;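 further: MCP-1 level quantified by ELISA 24 h after dosing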
[6] = BSK_CASM3C_Proliferation: Cell Proliferation Assessment in the BioMAP Diversity Plus: CASM3C Assay (AID 2283047); conditions: primary human coronary artery smooth muscle cells;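 further: sulforhodamine B total protein stain as relative cell number at 560 nm; sub-confluent cells exposed 48 h before staining; fitted both ways against DMSO so gain or loss of cell number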
[7] = read-out: Monokine induced gamma interferon (MIG), CXCL9 (gene 4283); test: BSK_CASM3C_MIG: BioMAP Diversity Plus: CASM3C Assay for Monokine induced gamma interferon (MIG) Biomarker Activity (AID 2283048); conditions: primary human coronary artery smooth muscle cells; actives raise or lower the signal;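 further: MIG protein level measured by ELISA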
[8] = read-out: serum amyloid A (SAA), SAA1 (gene 6288); test: BSK_CASM3C_SAA: BioMAP Diversity Plus: CASM3C Assay for serum amyloid A (SAA) Biomarker Activity (AID 2283049); conditions: primary human coronary artery smooth muscle cells; actives raise or lower the signal;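 further: SAA protein level quantified by ELISA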
[9] = BSK_CASM3C_SRB: Viability Assessment in the BioMAP Diversity Plus: CASM3C Assay (AID 2283050); conditions: primary human coronary artery smooth muscle cells;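 further: total protein by SRB staining as cytotoxicity measure in parallel cultures; cells exposed to compound for 24 h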
[10] = read-out: Thrombomodulin, THBD (gene 7056); test: BSK_CASM3C_Thrombomodulin: BioMAP Diversity Plus: CASM3C Assay for Thrombomodulin Biomarker Activity (AID 2283051); conditions: primary human coronary artery smooth muscle cells; actives raise or lower the signal;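 further: thrombomodulin protein level measured by ELISA 24 h after dosing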

Measured: AC50

CCOC(=O)CN[C@@H](C(=O)N1CC[C@H]1C(=O)NCc1ccc(/C(N)=N/O)cc1)C1CCCCC1
inactive: all assays above

OCC(CO)(CBr)CBr
inactive: all assays above

CN(Cc1cnc2nc(N)nc(N)c2n1)c1ccc(C(=O)N[C@@H](CCC(=O)O)C(=O)O)cc1
inactive: all assays above

C=COC(=O)C(C)(C)CCCCCC
active: [2] 35.9 µM | [3] 32 µM | [5] 20 µM | [6] 37.8 µM | [7] 32.6 µM | [9] 31.9 µM
inactive: [1] | [4] | [8] | [10]

CN(C)CCOC(c1ccccc1)c1ccccc1
not listed: [3]
inactive: all other assays above

C=CC(C)(CCC=C(C)C)OC(C)=O (centres undefined)
inactive: [1] | [4] | [7] | [10]
active: [2] 32 µM | [3] 35.8 µM | [5] 26.6 µM | [6] 30.6 µM | [8] 28.7 µM | [9] 32.6 µM

CCCCC=O
inactive: all assays above

CCC(C)c1ccccc1O (centres undefined)
inactive: all assays above

CCCCc1oc2ccccc2c1C(=O)c1cc(I)c(OCCN(CC)CC)c(I)c1
active: [1] 23.9 µM | [2] 5.94 µM | [3] 22 µM | [4] 27.2 µM | [5] 25.1 µM | [6] 8.1 µM | [7] 24 µM | [8] 12.4 µM | [9] 18.9 µM | [10] 27.9 µM

CS(=O)(=O)c1ccc([C@@H](CC2CCCC2)C(=O)Nc2cnccn2)cc1Cl
active: [6] 26.9 µM
inactive: all other assays above

C=CC(=C)CC/C=C(\C)CCC=C(C)C
inactive: all assays above

COCN(COC)c1nc(N(COC)COC)nc(N(COC)COC)n1
inactive: all assays above

OCC(F)(F)C(F)(F)C(F)(F)C(F)(F)C(F)(F)C(F)(F)C(F)(F)C(F)(F)C(F)(F)C(F)(F)C(F)(F)F
inactive: all assays above

Cc1ccc(C(=O)c2ccccc2)cc1
active: [1] 0.0224 µM | [2] 3.97 µM
inactive: all other assays above
